Assay [1] in a line: sensitizers of A549 cells to miR-34 induction, primary screen, imaging, A549 dox-inducible miR-34, nuclei and caspase counts (AID 1347080). Conditions: A549 miR-34 inducible, Hoechst nuclei count, 48 h.
Assay [2] is described as follows: phospholipid biosynthesis inhibitors in animal cells, primary screen, cell-based, LOPAC library, screen 4 (AID 1347384; call rule not given here). Conditions: phospholipid biosynthesis inhibition screen, at 10 µM.
Assay [3] can be described thus: survival rescue of mitochondrial mutant cells in low glucose, primary screen, MELAS cybrids, Rieske KO mouse fibroblasts, CellTiter-Glo (AID 1508586;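 active = mean z-score across replicates of 1.96 or higher in either the MELAS or the Rieske mutant cell line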;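 note: z relative to plate mean and SD of compound and empty wells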). (In general: ATP-based viability assays read luminescence as a measure of living cells.)
Assay [4] deals with NAD(+) hydrolase SARM1 (Homo sapiens) (UniProt Q6SZW1). Nature of the assay: SARM1 TIR NADase inhibitors, cell lysate, NAD-Glo luminescence (AID 1508614;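 active = compound whose remaining NAD level is above about 45 nM, limit read from the data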;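 note: higher remaining NAD means stronger inhibition of SARM1 NADase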). As to conditions: SAM-TIR HEK293T lysate NADase, at 1 µM, stronger effect = higher value.
Sequence of NAD(+) hydrolase SARM1 (Homo sapiens) (Q6SZW1 whole entry, looked up, the tested form may be a part): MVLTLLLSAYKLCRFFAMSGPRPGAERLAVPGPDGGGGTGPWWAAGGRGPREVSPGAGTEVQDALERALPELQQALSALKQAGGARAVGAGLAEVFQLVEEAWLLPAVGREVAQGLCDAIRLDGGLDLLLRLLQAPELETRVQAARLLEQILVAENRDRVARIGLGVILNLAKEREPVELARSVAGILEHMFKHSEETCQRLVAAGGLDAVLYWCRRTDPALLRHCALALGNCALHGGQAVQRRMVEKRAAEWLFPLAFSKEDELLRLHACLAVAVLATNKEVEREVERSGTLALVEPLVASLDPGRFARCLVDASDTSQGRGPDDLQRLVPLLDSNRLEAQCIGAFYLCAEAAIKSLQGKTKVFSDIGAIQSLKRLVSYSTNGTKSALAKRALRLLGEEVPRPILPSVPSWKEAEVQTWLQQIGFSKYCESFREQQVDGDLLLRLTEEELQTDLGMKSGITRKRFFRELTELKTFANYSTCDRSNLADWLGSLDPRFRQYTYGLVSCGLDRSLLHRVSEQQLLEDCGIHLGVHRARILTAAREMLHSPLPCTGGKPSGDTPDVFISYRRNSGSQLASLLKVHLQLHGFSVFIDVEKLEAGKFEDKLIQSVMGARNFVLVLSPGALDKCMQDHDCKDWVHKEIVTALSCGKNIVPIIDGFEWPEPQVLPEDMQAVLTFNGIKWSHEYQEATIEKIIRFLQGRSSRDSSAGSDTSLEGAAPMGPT
Assay [5] addresses Mitogen-activated protein kinase 7 (Homo sapiens) (UniProt Q13164). Nature of the assay: ERK5 transactivation activators in reporter cells, primary screen, cell-based, HTS (AID 1508626;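 active = luciferase signal above three times the same-plate solvent-only control wells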;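 note: luciferase driven by Gal4-ERK5 fusion binding five Gal4 sites before minimal TATA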). As to conditions: HeLa Gal4-ERK5 transactivation, 18 h, at 5 µM, stronger effect = higher value.
Assay [6] can be described thus: viability rescue of complex I mutant cybrids, primary screen, cell-based, galactose medium, ATP luminescence (AID 1645843;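 active = z-score of at least 1.8 in each of two replicates, scored against plate mean and spread of sample wells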;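 note: positive z means more ATP and so rescue of galactose-driven cybrid death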). Conditions: complex I mutant cybrid cells, 72 h, stronger effect = higher value.
Assay [7] is described as follows: modifiers of HSF1 nuclear foci, imaging, Selleck Cancer Library (AID 1347162; in the data active = plate-normalised HSF1 focus index below about 0.46). As to conditions: human cells, at 10 µM; SSMD: measured here: HSF1 foci SSMD mean; cell count: measured here: cell number; plate-normalised HSF1 focus index: stronger effect = lower value.
A short description of assay [8]: JHH-DIPG-1 glioma cell viability, MIPE5.0 library, CellTiter-Glo luminescence, qHTS (AID 1347067; cut-off not given, nearly all actives have AC50 up to about 26 µM;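 note: cells exposed to compound for 48 hours before readout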). As to conditions: JHH-DIPG-1 glioma viability, CellTiter-Glo ATP luminescence.
Assay [9] is described as follows: inhibitors of Cryptococcus chitosan production, flow cytometry, Cibacron Brilliant Red staining (AID 1347148; call rule not given here;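 note: compound exposure lasted three days at 37 degrees C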). As to conditions: Cryptococcus neoformans chitosan, stronger effect = lower value; at 10 µM unless noted. A general note: A flow cytometer gives signals particle by particle.
Assay [10] in a line: SU-DIPG-XXV glioma cell viability, MIPE5.0 library, qHTS (AID 1347068; cut-off not given, nearly all actives have IC50 up to about 30 µM). Background: Quantitative high-throughput screening tests each substance at several concentrations.
Setting [11] is: stronger effect = lower value, cell number ratio, induced over uninduced.
Where [12] appears, read: measured here: relative caspase fold change +Dox/-Dox.
The mark [13] stands for this setting: measured here: total cells with miR-34 induction, stronger effect = lower value.
Setting [14] is: measured here: total cells without miR-34 induction.
Setting [15] is: MELAS cybrid survival, CellTiter-Glo 48 h, stronger effect = higher value.
Setting [16] is: Rieske KO mouse fibroblast survival, CellTiter-Glo 72 h.

Molecules are shown by their SMILES. “And” between values parts separate entries of the source, which are not always exact repeats. Identical values can stand only once. Records with an inconclusive call do not appear. The source made the active and inactive calls.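 Rule for the calls, unless noted: active = compounds whose cell count with miR-34 switched on is under 0.7 times the count with it off; inactive = the rest.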

Sequence of Mitogen-activated protein kinase 7 (Homo sapiens) (Q13164 whole entry, looked up, the tested form may be a part): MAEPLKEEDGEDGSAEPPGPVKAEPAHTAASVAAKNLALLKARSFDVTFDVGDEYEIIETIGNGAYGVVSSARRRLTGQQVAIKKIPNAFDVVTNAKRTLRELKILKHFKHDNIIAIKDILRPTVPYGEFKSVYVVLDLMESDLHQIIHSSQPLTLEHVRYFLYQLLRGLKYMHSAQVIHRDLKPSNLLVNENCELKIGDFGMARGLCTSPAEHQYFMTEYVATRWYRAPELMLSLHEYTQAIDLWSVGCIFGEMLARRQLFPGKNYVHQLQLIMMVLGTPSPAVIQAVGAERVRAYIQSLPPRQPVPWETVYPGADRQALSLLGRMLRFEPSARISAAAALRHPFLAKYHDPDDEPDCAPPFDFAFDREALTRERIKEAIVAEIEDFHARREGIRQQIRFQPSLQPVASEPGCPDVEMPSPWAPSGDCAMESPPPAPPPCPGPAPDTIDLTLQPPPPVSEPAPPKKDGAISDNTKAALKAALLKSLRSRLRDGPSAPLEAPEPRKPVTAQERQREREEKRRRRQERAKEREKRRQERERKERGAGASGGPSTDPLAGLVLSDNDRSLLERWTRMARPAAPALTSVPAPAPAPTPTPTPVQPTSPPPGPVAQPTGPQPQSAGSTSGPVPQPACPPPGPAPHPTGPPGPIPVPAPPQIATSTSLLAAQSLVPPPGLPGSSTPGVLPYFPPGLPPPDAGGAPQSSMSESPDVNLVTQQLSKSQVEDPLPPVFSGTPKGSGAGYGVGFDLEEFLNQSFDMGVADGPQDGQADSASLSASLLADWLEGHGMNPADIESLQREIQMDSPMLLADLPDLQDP

`CO[C@@]1(NC(=O)CSCC#N)C(=O)N2C(C(=O)O)=C(CSc3nnnn3C)CS[C@@H]21`: the fold change in assay [1] (setting [11]) was 1.01 (inactive) and 0.961 (inactive); in assay [1] (setting [12]), 1.5 and 1.13. Besides, the cell count in assay [1] (setting [13]) was 11000 and 9300; in assay [1] (setting [14]), 10900 and 9680. Moreover, the outcome in assay [2] was inactive. Moreover, the values for the z-score in [3] (setting [15]), in assay [3] (setting [16]) and in assay [6] were -0.493 (inactive), -0.322 and 0.77 (inactive), respectively. For the same compound, the remaining NAD in assay [4] was 10 nM (inactive). Besides, the luciferase signal in assay [5] was 108 AU (inactive).
Take `C[C@]12CC[C@@H]3c4ccc(O)cc4CC[C@H]3[C@@H]1CCC2=O`: the fold change in [1] (setting [11]) is 0.96 (inactive) and 0.932 (inactive) and 0.881 (inactive); in assay [1] (setting [12]) it was 1.22 and 1.44 and 1.06. For the same compound, the cell count in [1] (setting [13]) was 9000 and 8450 and 7620; in [1] (setting [14]) it was 9370 and 9060 and 8650; in assay [7], 6870. This compound also returned an SSMD in [7] of 2.44. Besides, the plate-normalised HSF1 focus index in [7] was 1.13 (inactive). In [2], the compound was classed as inactive. Also, the z-score is 0.711 (inactive) and 0.373 (inactive) in assay [3] (setting [15]); 0.46 and -0.298 in assay [3] (setting [16]); -0.23 (inactive) and -0.335 (inactive) in assay [6]. In assay [4], the remaining NAD was 10 nM (inactive). Also, the luciferase signal in assay [5] was 28 AU (inactive).
As for `Nc1nc(F)nc2c1ncn2[C@@H]1O[C@H](CO)[C@@H](O)[C@@H]1O`, the call in assay [8] was inactive. In addition, the fold change was 1.1 (inactive) and 1.04 (inactive) in assay [1] (setting [11]); 0.763 and 0.78 in [1] (setting [12]). Besides, the cell count in [1] (setting [13]) was 2060 and 1630; in assay [1] (setting [14]) it was 1870 and 1560; in [7], 6840. In addition, the SSMD in assay [7] came out at 0.111. In assay [7], the plate-normalised HSF1 focus index was 1.01 (inactive). Further, the z-score in [3] (setting [15]) is 4.36 (active); in assay [3] (setting [16]), 1.07; in assay [6], 0.045 (inactive) and -0.22 (inactive).
On to `CN1Cc2c(N)cccc2C(c2ccccc2)C1` (centres undefined), for which the fold change was 1.2 (inactive) and 0.943 (inactive) and 0.87 (inactive) in [1] (setting [11]); 1.05 and 0.932 and 4.35 in assay [1] (setting [12]). Besides, the cell count is 9850 and 8420 and 10600 in assay [1] (setting [13]); 8240 and 8920 and 12100 in assay [1] (setting [14]). For the same compound, the compound was classed as inactive in assay [2]. Also, the z-score was 0.549 (inactive) in [3] (setting [15]), 0.0395 in assay [3] (setting [16]) and -0.015 (inactive) in [6]. Moreover, in assay [4], the remaining NAD is 17 nM (inactive). Besides, in [5], the luciferase signal is 88 AU (inactive).
A word on the AC50: it is the concentration giving half of the maximal activity seen. `O=C1Nc2ccc(Cl)cc2[C@@](C#CC2CC2)(C(F)(F)F)O1`: the concentration at half-maximal activity (AC50) in assay [8] is 20.9 µM (active). Further, the fold change in [1] (setting [11]) is 0.73 (inactive) and 0.903 (inactive); in [1] (setting [12]) it was 1.52 and 0.886. Further, the cell count was 6400 and 6960 in [1] (setting [13]); 8760 and 7710 in assay [1] (setting [14]). The z-score is 1.16 (inactive) and -1.54 (inactive) in assay [3] (setting [15]); 0.346 and 0.0528 in [3] (setting [16]); -1.77 (inactive) and -2 (inactive) in [6].
For the compound `CN(C)CCOC(=O)COc1ccc(Cl)cc1`, the fold change in [1] (setting [11]) was 1.05 (inactive) and 0.847 (inactive) and 0.935 (inactive); in assay [1] (setting [12]), 2.3 and 1.11 and 0.787. The cell count was 9260 and 9320 and 8720 in [1] (setting [13]); 8800 and 11000 and 9330 in [1] (setting [14]). In assay [2], the outcome was inactive. The z-score in assay [3] (setting [15]) is -0.229 (inactive) and 0.0507 (inactive); in [3] (setting [16]) it was -0.156 and 1.13; in assay [6], 1.14 (inactive). In [4], the remaining NAD is 10 nM (inactive). The luciferase signal in assay [5] is 64 AU (inactive).
`Nc1ccc(S(=O)(=O)Nc2ccnn2-c2ccccc2)cc1`: the fold change was 0.969 (inactive) and 0.9 (inactive) in [1] (setting [11]); 1.76 and 1.07 in assay [1] (setting [12]). For the same compound, the cell count in assay [1] (setting [13]) was 10100 and 7980; in assay [1] (setting [14]), 10500 and 8860. The compound was classed as inactive in assay [2]. For the same compound, the z-score was -0.791 (inactive) in assay [3] (setting [15]), -0.133 in assay [3] (setting [16]) and 0.735 (inactive) in assay [6]. For the same compound, the remaining NAD in [4] was 10 nM (inactive). The luciferase signal in assay [5] was 96 AU (inactive).
For `O=C(O)CN1C(=O)c2cccc3cccc(c23)C1=O`, the fold change was 0.898 (inactive) and 0.959 (inactive) and 0.946 (inactive) in assay [1] (setting [11]); 1.04 and 0.818 and 2.08 in assay [1] (setting [12]). Also, the cell count was 5450 and 8540 and 11100 in assay [1] (setting [13]); 6060 and 8900 and 11700 in assay [1] (setting [14]). Also, the fold fluorescence in assay [9] is 3.97 [at 195.9 µM] (inactive). Moreover, the remaining NAD in [4] is 13 nM (inactive). Also, in assay [5], the luciferase signal is 44 AU (inactive). In addition, the z-score in [6] is 0.415 (inactive).
In the case of `CCOC(=O)O[C@]1(C(=O)OCCl)CC[C@H]2[C@@H]3CCC4=CC(=O)C=C[C@]4(C)[C@H]3[C@@H](O)C[C@@]21C`, the result in [10] was inactive. Besides, the figures for the z-score in [3] (setting [15]) and in assay [3] (setting [16]) were 0.475 (inactive) and 0.287, respectively.
`Cc1nc2sccn2c(=O)c1CCN1CCC(=C(c2ccc(F)cc2)c2ccc(F)cc2)CC1`: the fold change in assay [1] (setting [11]) is 1.04 (inactive) and 0.919 (inactive) and 0.754 (inactive); in assay [1] (setting [12]) it was 0.73 and 0.904 and 7.37. Also, the cell count was 8680 and 6720 and 10000 in [1] (setting [13]); 8330 and 7320 and 13300 in [1] (setting [14]). The result in assay [2] was inactive. Also, in [4], the remaining NAD is 10 nM (inactive). Further, in [5], the luciferase signal is 152 AU (active). In addition, the z-score in assay [6] was -1.37 (inactive) and -0.82 (inactive).
`Nc1c2c(nc3ccccc13)CCCC2O` (centres undefined): the fold change in [1] (setting [11]) was 0.95 (inactive) and 0.845 (inactive) and 0.969 (inactive); in [1] (setting [12]), 0.943 and 1.26 and 0.952. In addition, the cell count in assay [1] (setting [13]) is 9940 and 8540 and 10300; in assay [1] (setting [14]) it was 10500 and 10100 and 10600. Further, the outcome in [2] was inactive. Besides, the z-score in [3] (setting [15]) is 1.73 (inactive) and -0.394 (inactive); in assay [3] (setting [16]), 0.362 and -0.175; in assay [6], 0.445 (inactive) and 0.48 (inactive). Further, the luciferase signal in assay [5] was 36 AU (inactive).
For the compound `CC(=O)Nc1ccccc1`, the fold change in [1] (setting [11]) is 0.942 (inactive) and 0.865 (inactive); in assay [1] (setting [12]) it was 0.456 and 3.01. The cell count in assay [1] (setting [13]) was 7610 and 11100; in assay [1] (setting [14]), 8080 and 12800. Besides, the z-score in assay [3] (setting [15]) is -0.316 (inactive); in [3] (setting [16]), -0.0672. Moreover, the remaining NAD in assay [4] is 10 nM (inactive). The luciferase signal in assay [5] was 60 AU (inactive).
For the compound `CCCCCCCC/C=C\CCCCCCCC(=O)NCc1ccc(O)c(OC)c1`, the fold change is 1.07 (inactive) and 0.928 (inactive) and 0.945 (inactive) in assay [1] (setting [11]); 0.981 and 1.03 and 0.614 in [1] (setting [12]). The cell count in [1] (setting [13]) is 10500 and 5740 and 9140; in [1] (setting [14]), 9800 and 6180 and 9670. In addition, in [2], the call was inactive. Besides, the z-score in [6] was -1.29 (inactive) and -1.24 (inactive).

(Values after PubChem BioAssay.)
